Results taken from PubChem BioAssay (EPA / NIEHS).
Values joined by “and” are separate entries in the source; they are usually repeats but may differ in a detail not shown here. Equal values may be shown once. Records with an inconclusive call do not appear. A structure can be active in one record and inactive in another. Active and inactive are the calls of the source. The calls were made as follows: active = hit-call score of the fitted dose curve at least 0.9, where 1 is the maximum; inconclusive = response in the unintended direction; inactive = score below 0.9.

Experiment: TOX21_p53_BLA_p2_viability: Viability Assessment in the Tox21 HCT-116 p53 Agonism Beta-lactamase Assay, Phase 2 (AID 2283591);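 also: compound exposure lasted 16 h at 37 °C; actives lower the ATP signal meaning cytotoxicity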
Source text: TOX21_p53_BLA_p2 is a cell-based, single-readout assay that uses HCT116, a human intestinal cell line, […] in a 1536-well plate.TOX21_p53_BLA_p2_viability is an assay readout measuring cellular ATP content and detected with CellTiter-Glo Luciferase-coupled ATP quantitation.TOX21_p53_BLA_p2_viability used a type of viability reporter where loss-of-signal activity can be used to understand changes in the cell viability. Furthermore, this assay endpoint can be referred to as a secondary readout, because this assay has produced multiple assay endpoints where this one serves a viability function. To generalize the intended target to other relatable targets, this assay endpoint is annotated to the cell cycle intended target family, where the subfamily is cytotoxicity.
Thawing Method: Place 14 mL of pre-warmed thaw medium into a 15 mL of conical tub. Remove the vial of cells to be thawed from liquid nitrogen and thaw rapidly by placing at 37C in a water bath with gentle agitation for 1-2 minutes. Decontaminate the vial by wiping with 70% ethanol before opening in a biological safety cabinet. Transfer the vial contents drop-wise into 14 mL of thaw medium in a sterile 15-mL conical tub. Centrifuge cells at 900 rpm for 4 minutes and resuspend in thaw medium. Transfer contents to the T75 tissue culture flask containing Thaw Medium and place flask in a humidified 37C/5% CO2 incubator. Switch to growth medium at first passage.Propagation Method: Aspirate medium, rinse once in DPBS, add 0.25% Trypsin/EDTA and swirl to coat the cell evenly. Add an equal volume of Growth Medium to inactivate Trypsin after 2-3 minutes incubation at 37C. Centrifuge cells at 900 rpm for 4 minutes and resuspend in growth medium. Cell should be passage or fed at least twice a week.Assay Protocol: Harvest cells from culture in growth medium and resuspend in assay medium. 2.2 Dispense 4000 cells/5 uL/well into 1536-well black/clear bottom plates using a Multidrop dispenser. After the cells were incubated at 37C for 5 hours, 23 nL of compounds dissolved in DMSO were transferred to the assay plate by a PinTool resulting in a 217-fold dilution. Incubate the plates for 16 hours at 37C, 5% CO2. Add 1 uL of 6X LiveBLAzer FRET B/G (CCF4-AM) Substrate Mixture to each well using a BioRAPTR dispenser and incubate the plates at room temperature for 2 hours. Measure fluorescence intensity at 460 and 530 nm emission and 405 nm excitation by an Envision detector. Data is expressed as the ratio of 460nm/530nm emissions. Add 4 uL of Cell-titer Glo to each well using BioRAPTR and incubate the plates at room temperature for […]. For cell viability readout that measures cytotoxicity, 4 ul/well of CellTiter-Glo reagent was added into the assay plates using a Flying Reagent Dispenser. After 30 min incubation at room temperature, the luminescence intensity in the plates was measured using a ViewLux plate reader.
With `O=S1(=O)OC(c2cc(Br)c(O)c(Br)c2)(c2cc(Br)c(O)c(Br)c2)c2ccccc21` the outcome was “inactive”.
For `CCN(N=O)C(N)=O`, the outcome was “inactive”.
For `COc1ccc(N)cc1`, the outcome was “inactive”.
With `CCOP(=S)(OCC)O/N=C(\C#N)c1ccccc1` the outcome was “inactive”.
For `OCCCCO`, the outcome was “inactive”.
For `Cc1c([N+](=O)[O-])c(C)c([N+](=O)[O-])c(C(C)(C)C)c1[N+](=O)[O-]`, the outcome was “inactive”.
In the case of `CC(O)(CS(=O)(=O)c1ccc(F)cc1)C(=O)Nc1ccc(C#N)c(C(F)(F)F)c1` (stereo not given), the outcome is reported as “inactive”.
In the case of `CCOc1cc(C=O)ccc1O`, the outcome is reported as “inactive”.
For `Cc1cc(-c2cc(C)c(N)c(C)c2)cc(C)c1N`, the outcome was “inactive”.
For `O=[N+]([O-])c1cccc2ccccc12`, the outcome was “inactive”.
With `CCCCCCCCCCCCCl` the outcome was “inactive”.
With `N#CS` the outcome was “inactive”.
In the case of `O=[N+]([O-])c1ccc(Nc2ccccc2)cc1`, the AC50 is reported as 32.5 µM (active).
For `CC(C=O)Cc1ccc2c(c1)OCO2` (stereo not given), the outcome was “inactive”.
With `CC(C)[C@H](C(=O)OC(C#N)c1cccc(Oc2ccccc2)c1)c1ccc(OC(F)F)cc1` (stereo not given in full) the outcome was “inactive”.
With `CC(C)(c1ccccc1)c1cc(-n2nc3ccccc3n2)c(O)c(C(C)(C)c2ccccc2)c1` the outcome was “inactive”.
For `N#CCC#N`, the outcome was “inactive”.
For `CN(N=O)C(N)=O`, the outcome was “inactive”.
For `C=CC(=O)OCC(COC(=O)C=C)(COC(=O)C=C)COC(=O)C=C`, the AC50 was 16.6 µM (active).
With `CC(C)[C@@H](Nc1ccc(C(F)(F)F)cc1Cl)C(=O)OC(C#N)c1cccc(Oc2ccccc2)c1` (stereo not given in full) the outcome was “inactive”.
With `CCOC(=O)OC1=C(c2cc(C)ccc2C)C(=O)NC12CCC(OC)CC2` (stereo not given) the outcome was “inactive”.
With `CC(C)CC(C)(c1ccc(O)cc1)c1ccc(O)cc1` the AC50 was 23.7 µM (active) and 75.4 µM (active).
In the case of `O=C(CCl)Nc1ccccc1`, the outcome is reported as “inactive”.
For `O=C(O)CC(O)(CC(=O)O)C(=O)O`, the outcome was “inactive”.
With `Cc1cccc(N=Nc2ccc(N(C)C)cc2)c1` the outcome was “inactive”.
In the case of `Clc1cnc(Oc2ccc(Oc3ncc(Cl)cc3Cl)cc2)c(Cl)c1`, the outcome is reported as “inactive”.
For `CCN(CC)C(=O)C(Cl)=C(C)OP(=O)(OC)OC`, the outcome was “inactive”.
For `c1ccc2c(c1)Oc1ccccc1O2`, the outcome was “inactive”.
In the case of `Cc1ccccc1OP(=O)(Oc1ccccc1C)Oc1ccccc1C`, the outcome is reported as “inactive”.
With `Cc1cc(Cl)ccc1O` the outcome was “inactive”.
With `CCOc1ccc(N)cc1` the outcome was “inactive”.
With `C=CC(=O)NC(C)(C)CC(C)=O` the outcome was “inactive”.
With `O=c1oc2ccccc2c(O)c1C(CC(O)c1ccc(-c2ccc(Br)cc2)cc1)c1ccccc1` (stereo not given) the AC50 was 6.09 µM (active) and the outcome was “inactive”.
For `O=S(=O)(c1ccc(Cl)cc1)c1cc(Cl)c(Cl)cc1Cl`, the outcome was “inactive”.
For `CCOP(=O)(OCC)OC(=CCl)c1ccc(Cl)cc1Cl`, the outcome was “inactive”.
In the case of `COP(=S)(OC)Oc1cc(Cl)c(I)cc1Cl`, the outcome is reported as “inactive”.
For `O=C(NC(=O)c1c(F)cccc1F)Nc1cc(Cl)c(OC(F)(F)C(F)C(F)(F)F)cc1Cl` (stereo not given), the outcome was “inactive”.
In the case of `O=S1OC[C@@H]2[C@H](CO1)[C@]1(Cl)C(Cl)=C(Cl)[C@@]2(Cl)C1(Cl)Cl` (stereo not given in full), the AC50 is reported as 67.1 µM (active).
With `O=C1c2ccccc2C(=O)C1C(=O)C(c1ccccc1)c1ccc(Cl)cc1` (stereo not given) the AC50 was 29.4 µM (active).
